# Compound activity: PubChem, several laboratories
# GC-A act: GC-A (human) enzyme activation. P16066. HEK293 GC-A cells, cGMP TR-FRET, EC30 ANP; 0% at EC30 ANP, 100% saturating ANP. activation, % at 10 µM. 370,000 compounds, 0.14% hits; in the data active means activation above about 40%
# HSF1 activator: increases HSF-1 driven luciferase reporter signal; NIH3T3-HGL HSF-1 luciferase reporter, MG132, 8 h; 100% = twice DMSO control signal; activation, % at 9 µM; 300,000 compounds, 1.7% hits;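 active means mean replicate activation of at least 50% with a set share of replicates each reaching 50%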;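 further: 0% = median of the neutral control wells and 100% = twice that signal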
# aDG glyco up: increases alpha dystroglycan glycosylation | Pro5-aDG cells, alpha-DG glycosylation AlphaScreen (IIH6); 0% Pro5, 100% B10-LARGE cell signal | activation, % at 10 µM | 360,000 compounds, 0.22% hits | AID 624168;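 active means activation of at least 8% versus controls, or a plate z-score of at least 8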;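 further: Pro5 are CHO cells carrying HIG-tagged alpha-DG that lacks glycosylation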
# DYRK1A inh: inhibitors of rat Dyrk1A kinase | ADP-Glo luminescence, NFATc1 peptide | inhibition, % at 12.5 µM | Q63470 | 310,000 compounds, 0.43% hits | AID 504441; in the data active means inhibition above about 50%;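 further: plate controls were vehicle with enzyme for no effect and no enzyme for full effect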
# HSF1 inh: HSF1 inhibition. NIH3T3-HGL HSE-luciferase, MG132-induced, luminescence 8 h; stronger effect = lower value. activity change, negative = inhibition, % at 7.5 µM (by protocol). 300,000 compounds, 0.77% hits. AID 2098;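 active means more than half of replicate wells show activity change below -50%, luminescence cut by over half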;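 further: luciferase reports HSF-1 transcriptional activity via heat shock element; 0% = median of DMSO wells and -100% = zero luminescence signal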
# NPR2 activator: GC-B (human) receptor activation; 370,000 compounds, 0.11% hits; P20594; HEK293-GC-B cells, CNP EC30, cGMP TR-FRET; 0% at EC30 CNP, 100% saturating CNP; activation, % at 10 µM; AID 1920062;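 active means activation at 10 µM reaching about 35% in either raw or pattern-adjusted values, limit read from the data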
# Target sequence (P20594 whole entry, looked up): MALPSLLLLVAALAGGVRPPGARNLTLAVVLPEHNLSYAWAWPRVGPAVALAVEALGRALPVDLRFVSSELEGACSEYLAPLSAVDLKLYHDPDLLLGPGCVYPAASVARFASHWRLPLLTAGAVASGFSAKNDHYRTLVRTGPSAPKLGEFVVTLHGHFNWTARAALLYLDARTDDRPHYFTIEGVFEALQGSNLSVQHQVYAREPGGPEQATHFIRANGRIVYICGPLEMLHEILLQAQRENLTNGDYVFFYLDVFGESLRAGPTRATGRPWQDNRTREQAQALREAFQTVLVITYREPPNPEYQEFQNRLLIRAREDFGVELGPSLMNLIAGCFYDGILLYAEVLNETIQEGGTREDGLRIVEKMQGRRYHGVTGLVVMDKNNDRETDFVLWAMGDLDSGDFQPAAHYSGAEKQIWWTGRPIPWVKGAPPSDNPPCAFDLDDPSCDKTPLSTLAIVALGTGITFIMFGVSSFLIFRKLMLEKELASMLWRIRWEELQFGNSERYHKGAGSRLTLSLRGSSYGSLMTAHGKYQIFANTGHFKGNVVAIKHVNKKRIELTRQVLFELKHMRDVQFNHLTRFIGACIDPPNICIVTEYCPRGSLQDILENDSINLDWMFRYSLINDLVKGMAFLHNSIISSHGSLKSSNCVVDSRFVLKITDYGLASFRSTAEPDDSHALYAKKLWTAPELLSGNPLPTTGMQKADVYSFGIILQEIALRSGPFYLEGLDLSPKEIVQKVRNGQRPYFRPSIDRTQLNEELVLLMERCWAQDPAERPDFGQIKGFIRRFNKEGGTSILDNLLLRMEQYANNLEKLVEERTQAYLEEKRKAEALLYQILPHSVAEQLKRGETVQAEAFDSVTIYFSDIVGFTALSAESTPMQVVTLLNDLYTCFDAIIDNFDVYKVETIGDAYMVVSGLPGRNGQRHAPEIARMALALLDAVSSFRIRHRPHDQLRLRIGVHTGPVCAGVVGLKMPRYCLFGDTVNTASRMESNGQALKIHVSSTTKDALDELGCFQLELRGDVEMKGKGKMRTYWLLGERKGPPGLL
# Numbers without * were called inactive; nt = no result shown. A selection: hits, their analogues and other compounds. The true share with any hit is near 2.5%.
SMILES,GC-A act,HSF1 activator,aDG glyco up,DYRK1A inh,HSF1 inh,NPR2 activator
CC1(C)CC(NC(=O)c2ccccc2)CC(C)(C)N1,0.4,0.9,-0.1,-2.9,0.4,1.2
CCOC(=O)c1cc2c(c(CSc3nc4ccccc4c(=O)n3Cc3ccco3)c1)OCOC2,6.4,58.0*,0.1,-5.5,17.4,14.4
COc1ccc(/C=C/C(=O)NC(=S)NCc2ccccc2)cc1OC,-4.7,67.5*,-0.1,0.3,31.4,-0.8
COc1ccc(CCNc2oc(-c3ccccc3OC)nc2C#N)cc1,-20.0,95.4*,-0.3,-2.7,54.6,-27.3
CCN(CC)S(=O)(=O)c1cccc(C(=O)OCC(=O)c2ccc3c(c2)NC(=O)CO3)c1,0.2,0.9,0.3,-3.0,1.6,-7.0
O=C(CSc1nnc(-c2ccccc2F)n1-c1ccccc1)c1ccc2ccccc2c1,-3.0,nt,nt,nt,nt,-2.2
CC1=C(CO)C(=O)OC([C@@H](C)C2CC[C@H]3C4C[C@H]5O[C@]56[C@@H](O)C=CC(=O)[C@]6(C)C4CC[C@]23C)C1 (stereo partly specified),2.7,64.1*,-0.4,0.5,37.7,0.3
O=C(N/N=C/c1cn(-c2ccccc2)nc1-c1cc2ccccc2o1)c1ccccc1Br,-1.6,75.7*,1.1,2.4,40.2,1.2
O=C(c1ccco1)N1CCN(c2ccc(Cl)cc2)CC1,-2.6,70.5*,0.3,-1.1,24.4,-6.9
Cc1cc(-c2ccc(C)c(S(=O)(=O)NCCC(C)N3CCCCCC3)c2)on1 (stereo unspecified),-1.1,-72.8,0.0,-4.5,-67.2*,-5.3
CC(=O)NC1(c2ccccc2)CCN(c2nc(C)cc(C)n2)CC1,-5.5,nt,0.0,-2.0,nt,-5.0
Cc1ccc(OCCCN2CCOCC2)cc1,0.3,6.5,0.1,22.0,-3.4,2.4
COc1ccc(C2c3cc4c(cc3OC(N3CCOCC3)C2C)OCO4)c(OC)c1 (stereo unspecified),-3.4,26.2,-0.2,-2.2,26.2,-6.3
CCOC(=O)c1nn(-c2ccc3c(c2)OCCO3)cc1O,-1.2,44.0,0.0,nt,21.1,-4.7
O=C1ON=C(c2ccccc2)/C1=C/c1ccco1,35.9,17.6,-0.1,nt,6.9,35.4*
CCC(NC(=O)N(Cc1ccccc1)Cc1ccc2c(c1)OCO2)(C(F)(F)F)C(F)(F)F,-2.2,-14.2,0.0,1.9,-2.2,1.0
CC(/C=N/NC(=O)c1cccc(F)c1)=C\c1ccccc1,-10.0,83.3*,-0.2,6.0,57.2,-11.2
O=C(COc1ncnc2sccc12)N1CCN(S(=O)(=O)c2ccc(Cl)cc2)CC1,-6.3,9.9,0.1,-7.7,-4.3,-7.0
CCN1CCN(/C=N/c2nc3c(s2)CCCC3)CC1,nt,-59.8,-0.1,nt,-55.4*,nt
COc1ccccc1N1CCN(C(=O)c2ccc3c(=O)n(Cc4ccco4)c(=S)[nH]c3c2)CC1,-1.7,88.3*,1.0,-0.9,49.0,1.5
Cn1c(=O)c(=O)n(C)c2cc(S(=O)(=O)Nc3ccc4c(c3)OCCO4)ccc21,-0.3,-64.3,-0.2,-8.7,-60.0*,1.1
O=C(Nc1cccc(F)c1)c1ccccc1,0.6,-6.4,0.0,2.4,9.1,0.7
CCCCC(=O)Nc1ccc(C(=O)NCCc2ccc(S(N)(=O)=O)cc2)cc1,-2.8,-72.6,-0.2,-2.8,-67.7*,5.2
COc1ccc(-n2c(SCC(=O)Nc3ccc(NC(C)=O)cc3)nc3c([nH]c4ccccc43)c2=O)cc1OC,1.4,8.5,-0.2,-2.1,5.0,4.4
CC(C)C(=O)Nc1ccc(C(=O)Nc2nnc(C(C)(C)C)s2)cc1,-0.8,23.1,-0.3,2.4,1.2,1.5
SMILES,GC-A act,HSF1 activator,aDG glyco up,DYRK1A inh,HSF1 inh,NPR2 activator
CCOC(=O)c1ccccc1NC(=O)c1cn(-c2ccc(OC)cc2)c(=O)c2ccccc12,2.3,8.5,-0.3,4.4,-2.7,2.0
COc1ccc(NC(=O)CCSc2ccc(F)cc2)cc1,-0.8,55.5*,0.0,1.6,21.6,-2.6
CNC(=O)NC(=O)C(OC(=O)CCNS(=O)(=O)c1ccccc1)c1ccccc1 (stereo unspecified),2.8,-16.3,-0.1,-2.3,-14.4,3.1
Cc1ccsc1C(=O)OCc1csc(-c2ccccc2)n1,4.5,58.6*,0.0,0.6,22.2,0.7
Cc1cccnc1NC(=O)c1cc2c(=O)oc3ccccc3c2s1,1.3,1.6,0.0,3.0,-9.8,-1.7
CN1CCN(c2sc(S(C)(=O)=O)nc2S(=O)(=O)c2ccc(Cl)cc2)CC1,0.4,7.2,3.1,1.7,5.7,0.5
Cc1noc(COc2ccc(OCc3nc(C)no3)cc2)n1,3.5,-5.6,0.1,-0.1,-6.4,2.2
Fc1ccccc1-c1ccc(/C=N/Nc2nc3ccccc3[nH]2)o1,1.3,383.7*,-0.1,-33.1,378.7,-4.5
Cc1ccc(NC(=O)N2CCc3ccccc32)cc1C,-0.8,51.3*,1.1,3.0,15.5,-0.9
Cc1cc(Cl)ccc1NC(=O)COC(=O)CCNS(=O)(=O)c1ccccc1,2.3,nt,0.2,3.9,nt,-3.0
Cc1cccc(C(=O)OC(C)C(=O)N2CCc3ccccc3C2)c1C (stereo unspecified),0.1,nt,0.0,-3.4,nt,4.4
COc1ccc2c(c1)CCc1c(C(=O)NCc3cccnc3)noc1-2,8.2,10.4,0.2,8.6,4.4,-0.4
COc1ccccc1C(=O)COC(=O)COc1cccc2c1OC(C)(C)C2,2.3,-13.5,-0.2,-6.4,-1.9,-0.1
COc1cc(OC)cc(C(=O)NNC(=O)c2ccccn2)c1,-1.7,-11.5,0.8,-2.1,-10.3,4.1
O=C(Nc1ccc(N2CCCC2)c(Cl)c1)c1cccs1,-1.9,82.2*,0.3,-0.7,57.3,-0.9
CCN(CC)c1ccc(NC(=O)c2cc3c(OC)cccc3[nH]2)cc1,1.4,1.0,-0.5,4.8,10.7,-4.3
CCOC(=O)C1(C)NC(c2ccc(O)cc2)C2C(=O)N(c3ccccc3)C(=O)C21 (stereo unspecified),-5.2,-64.8,0.0,7.2,-53.6*,1.6
CCC(C)NC(=O)CCc1c(C)nc2nc(-c3cc(OC)cc(OC)c3)nn2c1C (stereo unspecified),8.7,-16.1,-0.1,2.4,-2.5,-2.9
O=C1C=CC(=O)N1CCCCCCCCCCN1C(=O)C=CC1=O,29.9,nt,-0.3,-4.9,nt,44.3*
Cc1ccc(/C=C/C(=O)c2ccccc(=O)c2O)cc1C,-1.6,76.3*,-0.3,4.8,42.8,0.1
CCCNC(=O)c1cccc(Br)c1,-1.6,-3.1,-0.2,-5.2,-6.4,4.3
CSc1nc2nc(-c3ccc(F)cc3)c(CCN3CCN(C)CC3)cn2n1,-2.0,10.9,0.0,-2.9,-2.0,-3.2
